Test results published in ChEMBL document CHEMBL3988442, “University of Dundee, Small-Polar-MMV Screening Library” (2021).
For some assays here: Entries with a potency or affinity are not part of this list.

Columns and labels:
Set-up in all cases: scale not given: direction of the effect not stated beside the values
[1] = molecular target: Protein translocase subunit SecA (Escherichia coli (strain K12)) (UniProt P10408); test: Assay to Identify E. coli SecA ATPase Inhibitors; type: functional; conditions: 30 µM
[2] = molecular target: T1, Ubiquitin-activating enzyme e1, putative (Leishmania donovani (strain BPK282A1)) (UniProt E9BSI1); test: Leishmania donovani Ubiquitin Activating Enzyme (LdE1); type: functional; conditions: 30 µM
T1 sequence (whole entry): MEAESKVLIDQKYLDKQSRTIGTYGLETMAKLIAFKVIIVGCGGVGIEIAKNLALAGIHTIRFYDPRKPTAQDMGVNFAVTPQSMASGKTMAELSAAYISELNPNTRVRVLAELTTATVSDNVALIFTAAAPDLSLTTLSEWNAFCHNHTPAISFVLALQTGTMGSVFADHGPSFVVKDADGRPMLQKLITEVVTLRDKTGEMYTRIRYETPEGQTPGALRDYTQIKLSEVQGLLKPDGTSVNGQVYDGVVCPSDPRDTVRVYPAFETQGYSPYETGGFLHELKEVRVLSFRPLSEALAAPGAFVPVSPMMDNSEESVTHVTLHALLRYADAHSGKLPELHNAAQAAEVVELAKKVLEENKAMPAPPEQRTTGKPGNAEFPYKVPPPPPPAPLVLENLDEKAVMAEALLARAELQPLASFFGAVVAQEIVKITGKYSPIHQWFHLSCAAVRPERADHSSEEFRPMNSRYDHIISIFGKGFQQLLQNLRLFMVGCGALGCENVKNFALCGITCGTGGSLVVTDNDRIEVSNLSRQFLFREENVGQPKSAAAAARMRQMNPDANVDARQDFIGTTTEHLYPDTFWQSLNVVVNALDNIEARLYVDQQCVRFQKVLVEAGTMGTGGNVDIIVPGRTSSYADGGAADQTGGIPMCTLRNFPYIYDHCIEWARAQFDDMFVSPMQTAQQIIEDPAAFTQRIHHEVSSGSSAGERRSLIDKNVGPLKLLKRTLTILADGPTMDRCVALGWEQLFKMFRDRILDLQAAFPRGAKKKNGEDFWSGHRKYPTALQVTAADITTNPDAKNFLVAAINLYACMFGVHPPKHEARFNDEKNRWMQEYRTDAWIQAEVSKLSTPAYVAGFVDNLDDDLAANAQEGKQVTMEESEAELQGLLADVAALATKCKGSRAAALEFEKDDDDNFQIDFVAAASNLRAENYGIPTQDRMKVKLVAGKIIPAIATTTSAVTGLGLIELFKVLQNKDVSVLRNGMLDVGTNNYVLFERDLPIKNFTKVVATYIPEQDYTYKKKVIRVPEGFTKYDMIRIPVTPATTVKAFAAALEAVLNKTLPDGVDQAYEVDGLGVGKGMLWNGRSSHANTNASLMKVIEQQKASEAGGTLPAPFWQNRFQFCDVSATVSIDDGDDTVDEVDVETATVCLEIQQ

[3] = molecular target: AMP-activated protein kinase, AMPK (Homo sapiens) (UniProt P54646+O43741+P54619+Q9UGJ0+Q9Y478+Q13131+Q9UGI9); test: AMP-dependent Kinase enzyme assay. An in vitro enzyme assay that detects ADP turnover that is directly proportional to AMPK activity. This uses naive AMPK that is activated during the assay with MK-8722; type: functional; conditions: 30 µM
[4] = molecular target: Sialic acid-binding Ig-like lectin 9 (Homo sapiens) (UniProt Q9Y336); test: Hs-Siglec9 ALPHAscreen SOP 20170721; conditions: 10 µM
Trypanosoma cruzi = test: Trypanosoma cruzi phosphomannomutase and mannose-1-phosphate guanylyltransferase assay; type: functional; conditions: 10 µM
[5] = molecular target: T2, Arginase-2, mitochondrial (Homo sapiens) (UniProt P78540); test: in vitro enzyme assay to detect the production of urea directly proportional to the activity of Arginase II; type: functional; conditions: 33.3 µM; note: in the data most compounds retested in dose-response had high values
T2 sequence (whole entry): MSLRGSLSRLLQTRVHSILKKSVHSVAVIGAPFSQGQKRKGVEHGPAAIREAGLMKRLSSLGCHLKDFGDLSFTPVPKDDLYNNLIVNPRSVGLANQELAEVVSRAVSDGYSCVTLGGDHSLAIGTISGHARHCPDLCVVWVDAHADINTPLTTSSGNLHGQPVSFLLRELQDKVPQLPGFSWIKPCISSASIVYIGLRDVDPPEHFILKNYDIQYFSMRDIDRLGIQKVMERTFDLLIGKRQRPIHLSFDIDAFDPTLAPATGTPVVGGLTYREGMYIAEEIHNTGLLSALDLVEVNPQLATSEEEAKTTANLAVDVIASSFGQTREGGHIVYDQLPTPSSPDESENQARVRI

[6] = molecular target: T3, Proteasome subunit beta (Trypanosoma cruzi) (UniProt O96673); test: Trypanosoma cruzi proteasome chymotrypsin-like activity (TcProtChymo) assay.; note: in the data most compounds retested in dose-response had high values; type: functional; conditions: 9.37 µM
T3 sequence (whole entry): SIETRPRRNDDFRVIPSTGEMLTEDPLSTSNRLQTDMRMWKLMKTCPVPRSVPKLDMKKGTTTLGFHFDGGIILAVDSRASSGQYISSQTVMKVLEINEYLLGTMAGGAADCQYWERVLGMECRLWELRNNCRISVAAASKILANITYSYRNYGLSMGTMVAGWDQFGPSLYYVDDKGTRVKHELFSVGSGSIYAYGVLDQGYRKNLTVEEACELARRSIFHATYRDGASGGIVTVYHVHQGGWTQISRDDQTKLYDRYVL

Homo sapiens = organism: Homo sapiens; test: To identify inhibition of the IFN signalling (Jak-Stat) pathway via expression of an eGFP reporter gene under the control of an IFN-stimulated response element (ISRE) containing MxA promoter.; type: functional; conditions: 30 µM
[7] = molecular target: T4, Tyrosyl-tRNA synthetase, putative (Trypanosoma cruzi (strain CL Brener)) (UniProt Q4DSP6); test: Trypanosoma cruzi tyrosyl tRNA synthetase (TcYRS) _High Tyrosine SOP; type: functional; conditions: 30 µM; note: in the data most compounds retested in dose-response had high values
T4 sequence (whole entry): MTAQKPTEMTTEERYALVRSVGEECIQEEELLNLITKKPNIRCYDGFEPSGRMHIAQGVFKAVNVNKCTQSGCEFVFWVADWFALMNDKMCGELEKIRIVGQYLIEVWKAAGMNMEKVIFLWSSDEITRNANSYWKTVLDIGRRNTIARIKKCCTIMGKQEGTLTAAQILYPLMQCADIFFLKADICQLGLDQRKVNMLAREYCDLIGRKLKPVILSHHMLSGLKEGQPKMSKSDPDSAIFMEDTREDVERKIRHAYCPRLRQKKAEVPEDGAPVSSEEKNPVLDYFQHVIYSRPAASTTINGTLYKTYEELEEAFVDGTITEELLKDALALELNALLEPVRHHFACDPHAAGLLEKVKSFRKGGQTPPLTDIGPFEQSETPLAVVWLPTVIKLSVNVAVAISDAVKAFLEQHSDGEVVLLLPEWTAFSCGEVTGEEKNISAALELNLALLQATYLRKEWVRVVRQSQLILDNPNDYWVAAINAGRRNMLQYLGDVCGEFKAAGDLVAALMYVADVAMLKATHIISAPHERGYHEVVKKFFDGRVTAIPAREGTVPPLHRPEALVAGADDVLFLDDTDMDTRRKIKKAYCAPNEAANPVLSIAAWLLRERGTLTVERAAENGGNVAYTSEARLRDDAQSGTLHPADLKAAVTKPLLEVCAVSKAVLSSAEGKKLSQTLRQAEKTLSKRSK

[8] = molecular target: T4, Tyrosyl-tRNA synthetase, putative (Trypanosoma cruzi (strain CL Brener)); test: Trypanosoma cruzi tyrosyl tRNA synthetase (TcYRS) SOP; type: functional; conditions: 30 µM
[9] = molecular target: Chromo domain-containing protein 1 (Saccharomyces cerevisiae (strain ATCC 204508 / S288c) (Baker's yeast)) (UniProt P32657); test: ScCHD-1 Enzyme Inhibition Assay; type: functional; conditions: 30 µM; note: in the data most compounds retested in dose-response had high values
Chain of Chromo domain-containing protein 1 (Saccharomyces cerevisiae (strain ATCC 204508 / S288c) (Baker's yeast)) (P32657 whole entry, the tested form may be a part): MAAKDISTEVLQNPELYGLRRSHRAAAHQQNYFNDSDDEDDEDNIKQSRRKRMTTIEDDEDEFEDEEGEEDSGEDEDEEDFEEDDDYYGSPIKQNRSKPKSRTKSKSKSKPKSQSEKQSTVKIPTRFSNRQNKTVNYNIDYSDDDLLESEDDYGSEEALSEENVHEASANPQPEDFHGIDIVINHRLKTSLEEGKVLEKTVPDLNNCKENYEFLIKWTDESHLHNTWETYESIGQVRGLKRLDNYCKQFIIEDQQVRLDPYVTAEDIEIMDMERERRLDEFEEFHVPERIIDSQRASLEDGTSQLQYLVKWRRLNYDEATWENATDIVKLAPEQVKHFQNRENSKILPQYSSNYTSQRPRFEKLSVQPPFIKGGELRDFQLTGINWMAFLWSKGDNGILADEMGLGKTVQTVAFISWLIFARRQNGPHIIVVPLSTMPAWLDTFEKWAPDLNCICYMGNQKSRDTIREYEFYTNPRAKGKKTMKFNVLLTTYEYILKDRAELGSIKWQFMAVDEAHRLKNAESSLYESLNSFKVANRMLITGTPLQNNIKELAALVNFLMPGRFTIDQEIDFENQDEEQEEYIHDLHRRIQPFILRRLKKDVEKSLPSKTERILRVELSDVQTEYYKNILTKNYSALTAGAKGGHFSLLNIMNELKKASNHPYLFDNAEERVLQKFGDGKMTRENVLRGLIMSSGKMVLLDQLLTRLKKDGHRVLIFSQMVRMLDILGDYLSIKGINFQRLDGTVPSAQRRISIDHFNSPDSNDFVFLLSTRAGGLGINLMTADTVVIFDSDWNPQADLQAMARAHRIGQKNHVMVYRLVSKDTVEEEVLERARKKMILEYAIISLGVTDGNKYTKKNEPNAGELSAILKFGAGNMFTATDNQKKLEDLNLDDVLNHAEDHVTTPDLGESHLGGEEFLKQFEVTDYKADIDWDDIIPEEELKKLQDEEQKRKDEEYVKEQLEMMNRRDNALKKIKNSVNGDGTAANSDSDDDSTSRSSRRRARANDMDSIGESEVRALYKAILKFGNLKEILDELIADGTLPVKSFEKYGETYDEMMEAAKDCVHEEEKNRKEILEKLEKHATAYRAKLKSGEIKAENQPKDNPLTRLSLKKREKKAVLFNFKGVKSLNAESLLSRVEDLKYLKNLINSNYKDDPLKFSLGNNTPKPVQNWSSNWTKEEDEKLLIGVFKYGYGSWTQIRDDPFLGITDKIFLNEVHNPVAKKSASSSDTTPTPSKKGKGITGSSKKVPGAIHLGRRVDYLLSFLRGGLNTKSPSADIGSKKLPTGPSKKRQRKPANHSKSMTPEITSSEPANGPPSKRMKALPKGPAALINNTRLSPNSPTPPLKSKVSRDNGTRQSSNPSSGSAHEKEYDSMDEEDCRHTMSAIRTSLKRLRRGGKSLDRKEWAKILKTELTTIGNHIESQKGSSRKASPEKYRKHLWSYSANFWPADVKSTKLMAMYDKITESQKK

Chain of Sialic acid-binding Ig-like lectin 9 (Homo sapiens) (Q9Y336 whole entry): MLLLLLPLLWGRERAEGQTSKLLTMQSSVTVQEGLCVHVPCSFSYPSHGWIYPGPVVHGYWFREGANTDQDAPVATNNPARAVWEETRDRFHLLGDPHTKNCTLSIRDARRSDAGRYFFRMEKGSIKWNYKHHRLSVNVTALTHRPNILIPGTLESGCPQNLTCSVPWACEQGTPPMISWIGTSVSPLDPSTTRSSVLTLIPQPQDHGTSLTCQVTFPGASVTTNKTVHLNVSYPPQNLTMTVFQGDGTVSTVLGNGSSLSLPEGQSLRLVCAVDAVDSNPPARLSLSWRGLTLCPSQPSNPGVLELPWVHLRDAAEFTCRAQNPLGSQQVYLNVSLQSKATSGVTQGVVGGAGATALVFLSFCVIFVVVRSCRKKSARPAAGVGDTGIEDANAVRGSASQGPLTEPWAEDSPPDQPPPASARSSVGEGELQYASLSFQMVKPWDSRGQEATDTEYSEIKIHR
Chain of Protein translocase subunit SecA (Escherichia coli (strain K12)) (P10408 whole entry): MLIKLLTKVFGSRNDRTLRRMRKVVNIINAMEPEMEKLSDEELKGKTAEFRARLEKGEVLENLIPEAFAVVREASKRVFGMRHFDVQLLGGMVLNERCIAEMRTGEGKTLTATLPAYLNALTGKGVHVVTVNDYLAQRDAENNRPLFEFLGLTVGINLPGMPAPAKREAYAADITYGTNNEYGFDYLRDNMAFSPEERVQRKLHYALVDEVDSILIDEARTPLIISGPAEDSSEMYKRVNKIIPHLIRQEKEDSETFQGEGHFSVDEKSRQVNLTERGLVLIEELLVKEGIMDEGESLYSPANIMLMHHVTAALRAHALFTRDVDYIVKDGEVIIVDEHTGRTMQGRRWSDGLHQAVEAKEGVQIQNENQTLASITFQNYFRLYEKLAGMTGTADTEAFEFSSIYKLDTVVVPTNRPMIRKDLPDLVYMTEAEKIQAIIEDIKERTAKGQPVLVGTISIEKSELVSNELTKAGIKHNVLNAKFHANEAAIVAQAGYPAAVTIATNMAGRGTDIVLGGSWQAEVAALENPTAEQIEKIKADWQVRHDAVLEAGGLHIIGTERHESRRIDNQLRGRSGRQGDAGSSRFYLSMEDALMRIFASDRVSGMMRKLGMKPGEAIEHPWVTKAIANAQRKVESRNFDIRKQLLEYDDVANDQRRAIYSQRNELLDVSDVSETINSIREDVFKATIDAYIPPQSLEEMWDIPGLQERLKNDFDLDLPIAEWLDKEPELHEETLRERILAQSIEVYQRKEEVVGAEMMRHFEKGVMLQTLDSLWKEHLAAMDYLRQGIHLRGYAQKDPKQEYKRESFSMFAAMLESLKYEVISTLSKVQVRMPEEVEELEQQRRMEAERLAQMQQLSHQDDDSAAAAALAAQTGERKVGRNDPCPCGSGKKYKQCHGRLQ

SMILES | Percent Effect [1] | Percent Effect [2] | Percent Effect [3] | Percent Effect [4] | Percent Effect (Trypanosoma cruzi) | Percent Effect [5] | Percent Effect [6] | Percent Effect (Homo sapiens) | Percent Effect [7] | Percent Effect [8] | Percent Effect [9]
O=S(=O)(Cc1ccccc1F)NCCN1CCOCC1 | -4.08% | 8% | -0.989% | -5.08% | -3.02% | -1.04% | 12.6% | -12.7% | -1.64% | 6.17% | -1.76%
c1ccc(-n2nnnc2CN2CCCC(Cn3cncn3)C2)cc1 (configuration not stated) | -1.71% | 6.33% | 5.51% | 4.14% | -5.03% | 0.645% | 9.61% | 4.63% | 3.12% | 10.1% | -17.9%
O=C(CCc1ccc(=O)[nH]n1)N1CCCC(COc2ccc(F)cc2)C1 (configuration not stated) | -2.1% | 1.39% | -1.82% | -3.84% | 1.85% | 2.65% | 16.3% | 5.9% | 6.32% | 12.8% | -1.89%
O=C(Nc1nncs1)NC1CCc2ccccc21 (configuration not stated) | 0.119% | 5.48% | 1.57% | 3.21% | -6.94% | -3.19% | 8.13% | 40.4% | 6.25% | 16.1% | -1.82%
Cn1nnc2c1CCN(CC1CC1)C2COCc1ccccc1 (configuration not stated) | -1.15% | 16% | -5.25% | -5.75% | 2.36% | 5.36% | 3.44% | -2.55% | 9.57% | 14.1% | -4.41%
COc1cccc(N2CCN(Cc3ncc[nH]3)CC2=O)c1 | -0.114% | 6.94% | -20.4% | -7.16% | -1.85% | -0.442% | 12.3% | -17.7% | -2.1% | 10.3% | -4.76%
O=C1CC(N(C(=O)c2ccc3c(c2)CCC3)C2CC2)C(=O)N1 (configuration not stated) | -3.91% | 7.59% | -5.04% | -3.45% | -8.21% | 4.18% | 5.98% | 25.8% | -0.493% | 1.27% | -6.63%
COCCCN(CCOC)C(=O)Nc1ccccc1Br | 0.00988% | -5.26% | 4.89% | -4.8% | -1.46% | -10.7% | 2.01% | -13.7% | 3.19% | 2.6% | 0.558%
Cn1cc(CN2CCc3nc(-c4ccccn4)nc(O)c3C2)cn1 | -7.26% | 2.67% | -8.66% | 8.08% | 6.69% | -3.96% | -0.617% | -0.651% | 10.6% | 29.5% | -10.9%
Cc1noc(C(C)N2CCN(CCC(=O)N3CCCCC3)CC2)n1 (configuration not stated) | -2.79% | 10.5% | -2.48% | 3.61% | 4.19% | -16.6% | 9.68% | 21.2% | 3.19% | 15.6% | -5.47%
O=C(c1ccnnc1)N1C[C@H]2CCC[C@@]2(COCC2CCOCC2)C1 | -1.23% | -16.2% | 2.91% | 1.16% | 7.72% | -2.87% | 9.04% | -6.27% | -1.08% | 5.13% | 0.739%
O=S(=O)(NCC1CCN(c2ccccn2)CC1)c1ccccc1F | -1.81% | 23.4% | 0.655% | -16.3% | 3.25% | -5.81% | 12% | 14.5% | 2.12% | 14.1% | -12.6%
COc1ccc2cc(C3CN(C(=O)C4CCOCC4)CCO3)ccc2c1 (configuration not stated) | -3.12% | 2.7% | 1.82% | 0.48% | 1.93% | 2.38% | 9.31% | -4.85% | 4.76% | 12.2% | -2.89%
CC(=O)N1[C@H](Cn2cncn2)C[C@@H]2CN(c3ccc(C)nn3)CC[C@@H]21 | -0.849% | 2.6% | 1.33% | 0.483% | 3.83% | 0% | 9.98% | -9.62% | -1.07% | 1.24% | -3.45%
Cc1ccc(C)c(OCCN2CCC(N3CCNC3=O)CC2)c1 | -3.83% | 10.8% | -16.9% | 6.39% | -2.69% | 2.03% | 1.62% | 6.79% | 4.95% | 13.4% | -0.537%
Cc1cc(O)c(OCC(=O)/N=c2\[nH]cc(C)s2)cn1 | -5.77% | 18.4% | 3.17% | 0.981% | 3.6% | -5.92% | 5.85% | -4.26% | 5.32% | 10.4% | -2.08%
CC(C)NC(=O)Cn1cc(-c2ccccc2)cn1 | -1.92% | 6.33% | 6.33% | -0.321% | 2.15% | 3.23% | 13.7% | -2.22% | 4.17% | 10.1% | 1.99%
CCOCC1CN(Cc2cccc(C#N)c2)Cc2nccn2C1 (configuration not stated) | -3.99% | -5.48% | 2.91% | 1.44% | -2.38% | -2% | 12.4% | -1.58% | 4.17% | 3.7% | -1.98%
CCc1nc(NCCCn2cccn2)c2c(n1)c(C)nn2C | -3.56% | 20% | -0.746% | 2.66% | 0.197% | -0.528% | 17.6% | 8.9% | 6.35% | 12.8% | -12.1%
CCc1nc(CN2CCCC(N(C)Cc3cnn(C)c3)C2)no1 (configuration not stated) | -1.5% | 8.22% | -0.902% | 3.69% | 2.74% | 5.91% | 9.23% | -2.09% | 1.07% | 2.5% | -3.19%
COc1ccccc1C1CNC(=O)c2nc(-c3ncc[nH]3)[nH]c2C1 (configuration not stated) | -0.895% | 16.2% | -2.89% | 12.1% | 7.14% | 4.29% | 14.3% | 20.7% | 14.3% | 29.3% | -3.23%
COc1cccc(CN(C)C(=O)CCC(=O)c2ccc(Cl)cc2)c1OC | -3.29% | -5.48% | -3.03% | 3.31% | -0.992% | -7.58% | 6.59% | 17% | 1.04% | 8.64% | -4.85%
